Bioassay records (PubChem)
SKKanGAS inh: inhibitors of SKKanGAS S. pyogenes growth in kanamycin (SK-promoter or general growth effect). BacTiter-Glo, 6 h. inhibition, % at 7.5 µM. actives 1.3% (n = 300,000). AID 1662;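 active means mean replicate score, as percent of positive control median, at least 50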;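 further: strain carries kanamycin resistance gene driven by streptokinase promoter and grows in 40 µg/ml kanamycin; loss of luminescence reflects streptokinase promoter inhibition or plain growth inhibition; 0% = median of DMSO wells and 100% = positive control at its reference dose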
TIM10 inh: inhibits growth of TIM10 yeast strain | S. cerevisiae TIM10 strain growth, BacTiter-Glo luminescence, 24 h | inhibition, % at 10 µM | actives 1.4% (n = 330,000) | AID 463195;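 active means inhibition of 40% or more at the single tested concentration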;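 further: wild-type TIM10 isogenic control strain grown at permissive 25 °C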
tim10-1 inh: tim10-1 yeast growth inhibition; actives 2.2% (n = 330,000); AID 463190; S. cerevisiae tim10-1 ts strain growth, BacTiter-Glo, 24 h; inhibition, % at 20 µM;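 active means inhibition of at least 40%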;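 further: mutant grown at 25 °C; 0% = DMSO wells with yeast and 100% = wells holding no yeast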
tim23-1 inh: inhibits growth of tim23-1 mutant yeast. S. cerevisiae tim23-1 growth, BacTiter-Glo luminescence, 24 h. inhibition, % at 20 µM. actives 1.3% (n = 330,000). AID 463212;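 active means growth inhibition of the mutant yeast at or above 50%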;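 further: temperature-sensitive mutant grown at 25 °C; plate controls were DMSO-treated mutant yeast for no effect and medium wells lacking yeast for full effect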
NALP3 yeast inh: NALP3 inhibition in yeast. Yeast reconstituted NLRP3/ASC/caspase-1, beta-gal luminescence, 24 h. inhibition, % at 10 µM. actives 0.39% (n = 330,000). AID 2825;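 active means inhibition of 50% or more; inactive means inhibition below 50%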;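 further: plate controls were induced DMSO wells for no effect and uninduced yeast grown without galactose for full effect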
tim10-1 confirm: confirmation of tim10-1 mutant yeast growth inhibitors; shares compounds with tim10-1 inh; S. cerevisiae tim10-1 ts strain growth, BacTiter-Glo, 24 h; inhibition, % at 20 µM; actives 56% (n = 7,400); AID 463213;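 active means inhibition of yeast growth at or above a set limit in either of two repeat tests at 20 µM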;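 further: tim10-1 mutant grown at permissive 25 °C to find synthetic lethal compounds; 0% = DMSO yeast wells and 100% = medium wells without yeast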
TIM10 conf: confirmation of TIM10 yeast growth inhibitors; shares compounds with TIM10 inh; actives 63% (n = 4,600); inhibition, % at 10 µM; S. cerevisiae tim10 strain growth, BacTiter-Glo luminescence, 24 h;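 active means inhibition of yeast growth at or above a set limit in either of two replicates at 10 µM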;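 further: this counterscreen used the strain with wild-type TIM10; 0% = yeast with DMSO and 100% = medium wells lacking yeast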
tim23-1 conf: confirmation of tim23-1 mutant yeast growth inhibitors. shares compounds with tim23-1 inh. S. cerevisiae tim23-1 growth, BacTiter-Glo luminescence, 24 h. inhibition, % at 20 µM. actives 83% (n = 4,400);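 active means inhibition above about 39% in either of two replicate wells at 20 µM, limit read from the data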;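 further: temperature-sensitive tim23-1 mutant grown at 25 °C; 0% = DMSO wells with yeast and 100% = medium wells without yeast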
* hit, by the source's call. An excerpt weighted towards active compounds, which were near 4.6% of everything screened.

C/C(=N\NC(=O)c1ccccc1NC(=O)c1ccc(Cl)cc1)c1ccncc1 was read as SKKanGAS inh 76*, TIM10 inh 96*, tim10-1 inh 96*, tim23-1 inh 95*, NALP3 yeast inh 1, tim10-1 confirm 97*, TIM10 conf 96* and tim23-1 conf 100*.
For Cc1ccc(CSCC(=O)NCc2cccs2)cc1 the results were SKKanGAS inh 1, TIM10 inh -21, tim10-1 inh -9, tim23-1 inh 13 and NALP3 yeast inh 5.
`O=C(/C=C/c1ccccc1)CC(O)(c1ccccc1)C(F)(F)C(F)F` (centres undefined) gave SKKanGAS inh 12, TIM10 inh 24, tim10-1 inh 44*, tim23-1 inh 56*, NALP3 yeast inh 38, tim10-1 confirm 41* and tim23-1 conf 32.
Screening COc1ccc(OCCOC(=O)CCS(=O)(=O)c2ccc(C)cc2)cc1 returned SKKanGAS inh -8, TIM10 inh 6, tim10-1 inh 27, tim23-1 inh 32 and NALP3 yeast inh 24.
O=C1CC(c2cccc(Cl)c2)c2cc3c(cc2N1)CCC3 (centres undefined) was read as SKKanGAS inh -6, TIM10 inh 13, tim10-1 inh 41*, tim23-1 inh 60*, NALP3 yeast inh 7, tim10-1 confirm 23 and tim23-1 conf 57*.
`Cc1ccc(-n2ncc3c2CC(C)(C)CC3NC(=O)CCc2ccc(=O)[nH]n2)cc1` (centres undefined) gave SKKanGAS inh 2, TIM10 inh 6, tim10-1 inh -15, tim23-1 inh -2 and NALP3 yeast inh 5.
`COc1ccc(N=Cc2nc(-c3ccccc3)oc2OC(C)=O)cc1` gave SKKanGAS inh -3, TIM10 inh 48*, tim10-1 inh 46*, tim23-1 inh 70*, NALP3 yeast inh 1, tim10-1 confirm 47*, TIM10 conf 26 and tim23-1 conf 63*.
`O=C(c1cccs1)N1CCCC(c2nc3c(nnn3Cc3c(Cl)cccc3Cl)c(=O)[nH]2)C1` (centres undefined) gave SKKanGAS inh 15, TIM10 inh 7, tim10-1 inh 2, tim23-1 inh -3 and NALP3 yeast inh 21.
Screening COc1ccccc1C/C(N)=N/OC(=O)c1cccc([N+](=O)[O-])c1 returned SKKanGAS inh -9, TIM10 inh 81*, tim10-1 inh 52*, tim23-1 inh 70*, NALP3 yeast inh 2, tim10-1 confirm 41*, TIM10 conf 86* and tim23-1 conf 67*.
`C/C(=N\Nc1ccc([N+](=O)[O-])cc1)c1ccc(O)cc1` gave SKKanGAS inh -4, TIM10 inh 24, tim10-1 inh 44*, tim23-1 inh 70*, NALP3 yeast inh -5, tim10-1 confirm 19 and tim23-1 conf 55*.
Screening O=C(/C=C/c1ccccc1Cl)c1ccc(O)cc1 returned SKKanGAS inh 0, TIM10 inh 38, tim10-1 inh 40*, tim23-1 inh 63*, NALP3 yeast inh 30, tim10-1 confirm 29 and tim23-1 conf 59*.
`C[C@]12CCC(O)CC1=CCC1C2CC[C@]2(C)/C(=N\NC(N)=S)CCC12` (some centres undefined) gave SKKanGAS inh -5, TIM10 inh -30, tim10-1 inh -6, tim23-1 inh -34 and NALP3 yeast inh 39.
For Cn1cc([N+](=O)[O-])c(C(=O)NCc2ccccc2)n1 the results were SKKanGAS inh 8, TIM10 inh -16, tim10-1 inh -10, tim23-1 inh 3 and NALP3 yeast inh 12.
For COc1ccc2nc3oc(C(=O)N4CCC(C(N)=O)CC4)cc3cc2c1 the results were SKKanGAS inh -2, TIM10 inh -5, tim10-1 inh 6, tim23-1 inh 10 and NALP3 yeast inh 8.
For CC1=NN(C(N)=S)C(=O)C1N=Nc1ccc(Cl)cc1Cl (centres undefined) the results were SKKanGAS inh 6, TIM10 inh 46*, tim10-1 inh 57*, tim23-1 inh 64*, NALP3 yeast inh 39, tim10-1 confirm 56*, TIM10 conf 58* and tim23-1 conf 73*.
CC(=O)Oc1c(C)cc(O)c2ccccc12 was read as SKKanGAS inh 1, TIM10 inh 11, tim10-1 inh 22, tim23-1 inh 20 and NALP3 yeast inh 6.
